Experimental data published in PubChem BioAssay (EPA / NIEHS).
Inconclusive results are not listed. Where a structure was tested more than once in an assay, its records may differ in their call. Calls of active or inactive are those of the source. The calls were made as follows, unless noted: active = hit-call score of the fitted dose curve at least 0.9, where 1 is the maximum; inconclusive = response in the unintended direction; inactive = score below 0.9.

What was measured:
[1] = Tanguay_ZF_120hpf_JAW_legacy: (Legacy) Oregon State University Tanguay Lab 120 Hour Post-fertilization zebrafish Assay for Jaw Malformation (AID 2283638);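 as to AC50: active means more embryos with jaw malformation than DMSO controls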
In short: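 Dechorionated Tropical 5D wild-type zebrafish embryos, one per well, exposed statically from 6 hpf to 120 hpf at 28C in 0.64% DMSO. Jaw malformation was scored by brightfield microscopy as present or absent. It was not scored in dead embryos.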

[2] = Tanguay_ZF_120hpf_OTIC_legacy: (Legacy) Oregon State University Tanguay Lab 120 Hour Post-fertilization zebrafish Assay for Otic Vesicle Malformation (AID 2283639)
In short: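 Binary scoring of otic vesicle defects at 120 hpf in zebrafish (Tropical 5D) held under static exposure at 28C, sealed and shaded, with final DMSO 0.64%. Embryos dying by 24 or 120 hpf excluded; fitted positively against DMSO.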

[3] = Tanguay_ZF_120hpf_PE_legacy: (Legacy) Oregon State University Tanguay Lab 120 Hour Post-fertilization zebrafish Assay for Pericardial Edema (AID 2283640);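 as to AC50: potency for increased incidence of pericardial edema versus DMSO baseline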
In short: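 Tropical 5D wild-type zebrafish embryos were statically exposed until 120 hpf at 28C, with 0.64% DMSO final. Pericardial edema was scored by brightfield as present or absent; endpoints were not scored in dead embryos.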

[4] = Tanguay_ZF_120hpf_BRAI_legacy: (Legacy) Oregon State University Tanguay Lab 120 Hour Post-fertilization zebrafish Assay for Brain Malformation (AID 2283641)
In short: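 Tropical 5D wild-type zebrafish embryos exposed statically until 120 hpf at 28C, 0.64% DMSO final, sealed and dark. Brain malformation scored present/absent by brightfield at 120 hpf; dead embryos excluded. Trimethyltin chloride 5uM positive control.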

[5] = Tanguay_ZF_120hpf_SOMI_legacy: (Legacy) Oregon State University Tanguay Lab 120 Hour Post-fertilization zebrafish Assay for Somite Malformation (AID 2283647)
In short: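 Dechorionated Tropical 5D wild-type zebrafish embryos, one per well from 6 hpf, statically exposed at 28C to 120 hpf in 0.64% DMSO; somite malformation scored present/absent by brightfield; trimethyltin 5 uM positive control; dead embryos not scored.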

[6] = Tanguay_ZF_120hpf_PFIN_legacy: (Legacy) Oregon State University Tanguay Lab 120 Hour Post-fertilization zebrafish Assay for Pectoral Fin Malformation (AID 2283648);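 also: each larva judged yes or no for fin defect by brightfield with dead larvae skipped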
In short: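 Pectoral fin malformation was recorded as a binary endpoint at 120 hpf in wild-type Tropical 5D larvae, which had been dechorionated and exposed statically from 6 hpf at 28C in 0.64% DMSO. Dead embryos were excluded.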

[7] = Tanguay_ZF_120hpf_CFIN_legacy: (Legacy) Oregon State University Tanguay Lab 120 Hour Post-fertilization zebrafish Assay for Caudal Fin Malformation (AID 2283649)
In short: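 Dechorionated Tropical 5D wild-type embryos, one per well from 6 hpf, static exposure to 120 hpf at 28C in 0.64% DMSO. Caudal fin malformation scored by brightfield as present/absent; not scored in dead embryos.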

[8] = Tanguay_ZF_120hpf_PIG_legacy: (Legacy) Oregon State University Tanguay Lab 120 Hour Post-fertilization zebrafish Assay for Pigmentation Malformation (AID 2283650)
In short: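 Pigment malformation recorded as a binary call at 120 hpf in zebrafish (Tropical 5D) exposed singly from 6 hpf after pronase dechorionation. Static, sealed, 28C exposure, 0.64% DMSO; mortality excludes scoring; positive-direction fit against DMSO.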

[9] = Tanguay_ZF_120hpf_CIRC_legacy: (Legacy) Oregon State University Tanguay Lab 120 Hour Post-fertilization zebrafish Assay for Circulatory Malformation (AID 2283651)
In short: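 Binary circulatory malformation call at 120 hpf by brightfield imaging of zebrafish larvae; chorion removed at 4 hpf, static exposure from 6 hpf in sealed dark plates at 28C, final DMSO 0.64%; non-mortality endpoints skipped if embryo died.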

[10] = read-out: kallikrein-3 (KLK3), KLK3 (gene 354); assay: LTEA_HepaRG_KLK3: Life Technologies and Expression Analysis (LTEA) Assay for kallikrein-3 (KLK3) using HepaRG (AID 2283652; active = hit-call score of the fitted dose curve at least 0.9, where 1 is the maximum; inactive = score below 0.9); conditions: mRNA level, 48 h; actives raise or lower the signal
In short: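 KLK3 transcript levels were measured by TaqMan qRT-PCR with normalisation to three housekeeping genes. HepaRG cultures received chemicals for 48 h at up to 100 uM (half-log, 8 points, 0.5% DMSO vehicle), fitted in both directions against DMSO.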

Compound	outcome [1]	outcome [2]	outcome [3]	outcome [4]	outcome [5]	outcome [6]	outcome [7]	outcome [8]	outcome [9]	outcome [10]	AC50 [1]	AC50 [3]	AC50 [4]	AC50 [6]
O=C(O)C(F)(F)C(F)(F)C(F)(F)C(F)(F)C(F)(F)C(F)(F)C(F)(F)C(F)(F)C(F)(F)C(F)(F)F	inactive	inactive	inactive	inactive	inactive	inactive	inactive	inactive	inactive	inactive				
O=[N+]([O-])c1ccc(O)c([N+](=O)[O-])c1	inactive	inactive	inactive	inactive		inactive		inactive	inactive					
Cc1ccccc1N	inactive		inactive	inactive	inactive	inactive	inactive	inactive	inactive					
O=C(O)C(Cl)(Cl)Cl	inactive	inactive	inactive	inactive	inactive	inactive	inactive	inactive	inactive					
NC(=O)O	inactive		inactive	inactive	inactive		inactive		inactive	inactive				
ClCC(Cl)CCl	inactive	inactive	inactive	inactive	inactive		inactive	inactive	inactive					
C[C@@H]1C[C@@H]([C@H](O)CC2CC(=O)NC(=O)C2)C(=O)[C@@H](C)C1	inactive	inactive	inactive	inactive	inactive		inactive	inactive	inactive					
CCN1CCC2(CC1)COc1cc3c(cc12)N(C(=O)c1ccc(-c2ccc(-c4nnc(C)o4)cc2C)cc1)CC3	inactive	inactive	inactive	inactive	inactive	inactive		inactive	inactive					
CCOP(=S)(OCC)SCSP(=S)(OCC)OCC	inactive	inactive	inactive	inactive	inactive	inactive	inactive		inactive					
Cn1sc(Cl)cc1=O	inactive	inactive	inactive	inactive		inactive	inactive	inactive						
Oc1cccc2cccnc12	inactive	inactive	inactive	inactive	inactive	inactive	inactive	inactive	inactive					
O=C1C2(Cl)C3(Cl)C4(Cl)C(Cl)(Cl)C5(Cl)C3(Cl)C1(Cl)C5(Cl)C24Cl (stereo unspecified)		inactive		inactive	inactive	inactive	inactive	inactive	inactive		8.93 µM (active)	38.8 µM (active)		
O=c1[nH]c(=O)[nH]c(=O)[nH]1	inactive	inactive	inactive	inactive	inactive	inactive		inactive	inactive					
C[C@]12CCC(=O)C[C@@H]1CC[C@@H]1[C@@H]2CC[C@]2(C)[C@@H](O)CC[C@@H]12	inactive	inactive	inactive	inactive	inactive	inactive	inactive	inactive	inactive					
CC(C)(C)c1cc(O)ccc1O	inactive	inactive	inactive	inactive	inactive	inactive	inactive		inactive					
CCC(=O)C(CC(C)N(C)C)(c1ccccc1)c1ccccc1 (stereo unspecified)		inactive		inactive	inactive	inactive	inactive	inactive	inactive		34.4 µM (active)	7.24 µM (active)		

Compound	outcome [1]	outcome [2]	outcome [3]	outcome [4]	outcome [5]	outcome [6]	outcome [7]	outcome [8]	outcome [9]	outcome [10]	AC50 [1]	AC50 [3]	AC50 [4]	AC50 [6]
CCOP(=S)(OCC)Oc1nc(Cl)c(Cl)cc1Cl	inactive	inactive	inactive	inactive	inactive		inactive	inactive	inactive					
CC12CC1(C)C(=O)N(c1cc(Cl)cc(Cl)c1)C2=O (stereo unspecified)	inactive	inactive	inactive	inactive	inactive			inactive	inactive					
CCCCCCCCc1ccc(O)cc1	inactive	inactive	inactive	inactive	inactive	inactive	inactive							
CC(C)(C)CC(C)(C)c1ccc(O)cc1		inactive	inactive		inactive	inactive	inactive							
CN(C)N=O	inactive	inactive	inactive	inactive	inactive		inactive		inactive					
CC(C)(OO)c1ccccc1	inactive	inactive	inactive		inactive	inactive	inactive	inactive	inactive					
COc1cc(-c2ccc(N)c(OC)c2)ccc1N	inactive	inactive	inactive	inactive	inactive	inactive	inactive	inactive	inactive		47 µM (active)	12.5 µM (active)	77.2 µM (active)	87.5 µM (active)
CCC(C)(C)c1ccc(O)c(C(C)(C)CC)c1	inactive	inactive	inactive	inactive	inactive		inactive	inactive	inactive					
CC(=O)[O][Hg][c]1ccccc1	inactive	inactive	inactive	inactive	inactive	inactive	inactive	inactive	inactive					
CC(C)(c1ccccc1)c1ccc(O)c(C(C)(C)c2ccccc2)c1	inactive	inactive	inactive	inactive		inactive	inactive	inactive	inactive					
C=CC(=O)OCCCCCC(C)C	inactive	inactive	inactive	inactive	inactive	inactive	inactive		inactive					
ClC1(Cl)C2(Cl)C3(Cl)C4(Cl)C(Cl)(Cl)C5(Cl)C3(Cl)C1(Cl)C5(Cl)C24Cl (stereo unspecified)	inactive	inactive	inactive	inactive	inactive	inactive	inactive	inactive	inactive	inactive				
C=C(C)C(=O)[O][Sn]([CH2]CCC)([CH2]CCC)[CH2]CCC	inactive	inactive	inactive	inactive	inactive	inactive	inactive	inactive	inactive					
O=C(O)C(F)(F)C(F)(F)C(F)(F)C(F)(F)C(F)(F)C(F)(F)F	inactive	inactive	inactive	inactive		inactive	inactive	inactive	inactive					
O=C(Nc1ccc2[nH]ccc2c1)c1cc2cc(F)ccc2n1Cc1cccc(F)c1	inactive	inactive	inactive	inactive	inactive	inactive	inactive	inactive	inactive					
